We go through 31 compounds from PubChem BioAssay (EPA / NIEHS).

Test [1] in a line: ATG_CRE_CIS: Attagene CIS-FACTORIAL HepG2 Assay for human cAMP Responsive Element (CRE) binding protein 3 (AID 2282926; active = hit-call score of the fitted dose curve at least 0.9, where 1 is the maximum; inactive = score below 0.9). The following applies: HepG2 CRE cis-reporter, Attagene multiplexed mRNA; actives raise or lower the signal. A digest of the protocol: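 HepG2 cells transiently transfected with cis-element-driven multiple reporter transcription units; CRE reporter mRNA measured 24 h after dosing by RT-PCR, 6-FAM labelling, HpaI digestion and capillary electrophoresis. Bidirectional fit versus DMSO baseline.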

Test [2] concerns the target CCAAT/enhancer-binding protein beta (Homo sapiens) (UniProt P17676). Nature of the test: ATG_C_EBP_CIS: Attagene CIS-FACTORIAL HepG2 Assay for human CCAAT/Enhancer Binding Protein (C/EBP) beta (AID 2282927; active = hit-call score of the fitted dose curve at least 0.9, where 1 is the maximum; inactive = score below 0.9). Particulars: HepG2 Attagene cis-factorial transcription factor reporter; actives raise or lower the signal. A digest of the protocol:
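HepG2 transiently transfected with multiplexed reporter units under cis-regulatory promoters reporting endogenous C/EBPb activity. After 24 h exposure, reporter mRNA assayed by RT-PCR, fluorescent labelling, HpaI digestion and capillary electrophoresis; bidirectional fitting versus DMSO.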

The nature of test [3]: ATG_DR4_LXR_CIS: Attagene CIS-FACTORIAL HepG2 Assay for human Liver X Receptor (LXR), DR4 submotif (AID 2282929; active = hit-call score of the fitted dose curve at least 0.9, where 1 is the maximum; inactive = score below 0.9). Particulars: HepG2 Attagene DR4 cis-reporter, mRNA transcription; actives raise or lower the signal. The essentials:
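DR4 cis-reporter in HepG2, 24 h exposure. Detection: RT-PCR, 6-FAM labelling, CE fragment analysis. Endpoint fitted bidirectionally, DMSO = baseline.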

A short description of test [4]: ATG_AP_2_CIS: Attagene CIS-FACTORIAL HepG2 Assay for human Activator Protein 2 (AP-2) (AID 2282932; active = hit-call score of the fitted dose curve at least 0.9, where 1 is the maximum; inactive = score below 0.9). Particulars: HepG2 AP-2 cis-reporter, Attagene transcription factor profiling; actives raise or lower the signal. A digest of the protocol: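 HepG2 cells transiently transfected with cis-element reporter units and exposed for 24 h. Reporter mRNA measured by RT-PCR, FAM labelling, HpaI digestion and capillary electrophoresis. Changes in either direction fitted relative to DMSO.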

Test [5] in a line: ATG_BRE_CIS: Attagene CIS-FACTORIAL HepG2 Assay for human Bone Morphogenetic Protein (BMP) Response Element (BRE) (AID 2282933; active = hit-call score of the fitted dose curve at least 0.9, where 1 is the maximum; inactive = score below 0.9). Particulars: HepG2 BMP response element reporter, Attagene transcription factor profiling; actives raise or lower the signal. A digest of the protocol:
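HepG2 cells transiently transfected with CIS reporter units (endogenous TF activity, BMP response element), dosed 24 h. Reporter mRNA quantified by RT-PCR, fluorescent labelling and capillary electrophoresis; bidirectional fit vs DMSO baseline.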

For test [6], the target named is Transcription factor E2F1 (Homo sapiens) (UniProt Q01094). Nature of the test: ATG_E2F_CIS: Attagene CIS-FACTORIAL HepG2 Assay for human E2F Transcription Factor 1 (AID 2282935; active = hit-call score of the fitted dose curve at least 0.9, where 1 is the maximum; inactive = score below 0.9). The following applies: HepG2 Attagene cis-reporter, E2F reporter RNA transcripts; actives raise or lower the signal. A digest of the protocol:
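Endogenous E2F1 activity read through cis-promoter reporter units transfected into HepG2. After 24 h compound treatment, reporter mRNA measured by RT-PCR, HpaI digestion and capillary electrophoresis. Bidirectional fit versus DMSO.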

The nature of test [7]: ATG_EGR_CIS: Attagene CIS-FACTORIAL HepG2 Assay for human Early Growth Response 1 (EGR1) (AID 2282938; active = hit-call score of the fitted dose curve at least 0.9, where 1 is the maximum; inactive = score below 0.9). The following applies: HepG2 Attagene CIS-FACTORIAL EGR reporter mRNA; actives raise or lower the signal. The essentials: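 Endpoint derived by bidirectional fitting versus DMSO vehicle. Method: cis-promoter reporter units transfected into HepG2, 24 h dosing, RNA isolation, RT-PCR with 6-FAM primer extension and HpaI digestion, then capillary electrophoresis fluorescence detection.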

Test [8] in a line: ATG_M_19_CIS: Attagene CIS-FACTORIAL HepG2 Assay for M19 Transcription Factor (Internal Marker) (AID 2282939; active = hit-call score of the fitted dose curve at least 0.9, where 1 is the maximum; inactive = score below 0.9). Particulars: HepG2 Attagene CIS-FACTORIAL M19 internal marker reporter; actives raise or lower the signal. The essentials:
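HepG2 cells transiently transfected with cis-regulated multiplexed reporter units, dosed 24 h. Reporter mRNA quantified by RT-PCR and capillary electrophoresis; internal background marker fitted bidirectionally versus DMSO.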

Test [9] is described as follows: ATG_Ets_CIS: Attagene CIS-FACTORIAL HepG2 Assay for human Erythroblast Transformation Specific (ETS) (AID 2282941; active = hit-call score of the fitted dose curve at least 0.9, where 1 is the maximum; inactive = score below 0.9). Particulars: HepG2 ETS cis-reporter transcription, actives raise or lower the signal. A digest of the protocol: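 Steps: transfect HepG2 with multiple reporter units; treat compound 24 h; isolate RNA, DNase-treat, reverse-transcribe; PCR-amplify, label with 6-FAM, digest with HpaI; separate by capillary electrophoresis. Activity fitted both directions versus DMSO.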

Test [10] has as its target Hepatocyte nuclear factor 3-beta (Homo sapiens) (UniProt Q9Y261). In words: ATG_FoxA2_CIS: Attagene CIS-FACTORIAL HepG2 Assay for human Forkhead box A2 (FOXA2) (AID 2282942; active = hit-call score of the fitted dose curve at least 0.9, where 1 is the maximum; inactive = score below 0.9). Particulars: HepG2 cis-reporter transcription factor activity, 24 h; actives raise or lower the signal. The essentials:
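Measured: reporter mRNA induction or loss in HepG2 transiently carrying multiple cis-regulated reporter units, 24 h after dosing. Quantified by RT-PCR plus capillary electrophoresis, normalised to DMSO.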

A short description of test [11]: ATG_FoxO_CIS: Attagene CIS-FACTORIAL HepG2 Assay for human Forkhead box O (FoxO) (AID 2282943; active = hit-call score of the fitted dose curve at least 0.9, where 1 is the maximum; inactive = score below 0.9). Particulars: HepG2 Attagene cis-reporter, FoxO element, mRNA; actives raise or lower the signal. A digest of the protocol: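 HepG2 cells transiently transfected with cis-element-driven reporter units report endogenous FoxO activity. After 24 h chemical exposure, reporter mRNA quantified by RT-PCR, fluorescent labeling, HpaI digestion and capillary electrophoresis; bidirectional fit versus DMSO.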

Test [12] in a line: ATG_GATA_CIS: Attagene CIS-FACTORIAL HepG2 Assay for human GATA Binding Protein (AID 2282944; active = hit-call score of the fitted dose curve at least 0.9, where 1 is the maximum; inactive = score below 0.9). The following applies: HepG2 GATA cis-element reporter, Attagene multiplex mRNA; actives raise or lower the signal. The essentials: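 HepG2 cells transiently transfected with multiplexed cis-element reporter units measure endogenous GATA activity; after 24 h compound exposure, reporter mRNA quantified by RT-PCR and capillary electrophoresis. Changes fitted in both directions vs DMSO.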

The nature of test [13]: ATG_GLI_CIS: Attagene CIS-FACTORIAL HepG2 Assay for human Zinc Finger Protein GLI1 (AID 2282945; active = hit-call score of the fitted dose curve at least 0.9, where 1 is the maximum; inactive = score below 0.9). The following applies: HepG2, Attagene cis-factorial reporter mRNA, GLI element; actives raise or lower the signal. The essentials:
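Transiently transfected HepG2 cells report endogenous transcription factor activity via cis-element-driven reporter units. After 24 h compound exposure, reporter mRNA was measured by RT-PCR with capillary electrophoresis; bidirectional fitting against DMSO baseline.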

A short description of test [14]: ATG_M_06_CIS: Attagene CIS-FACTORIAL HepG2 Assay for M06 Transcription Factor (Internal Marker) (AID 2282950; active = hit-call score of the fitted dose curve at least 0.9, where 1 is the maximum; inactive = score below 0.9). The following applies: HepG2 Attagene CIS-FACTORIAL M06 internal marker reporter; actives raise or lower the signal. A digest of the protocol: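 Internal background marker within multiplexed cis-reporter HepG2 system. Cells transiently transfected, dosed 24 h; reporter mRNA measured by RT-PCR, HpaI digestion and capillary electrophoresis. Bidirectional fit relative to DMSO.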

Test [15] concerns the target Hepatocyte nuclear factor 6 (Homo sapiens) (UniProt Q9UBC0). In words: ATG_HNF6_CIS: Attagene CIS-FACTORIAL HepG2 Assay for human Hepatocyte Nuclear Factor 6 (HNF6) (AID 2282952; active = hit-call score of the fitted dose curve at least 0.9, where 1 is the maximum; inactive = score below 0.9). The following applies: HepG2 Attagene cis-factorial HNF6 reporter transcription; actives raise or lower the signal. The essentials:
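HepG2 cells transiently transfected with cis-element-driven multiplexed reporter units measuring endogenous transcription factor activity. After 24 h exposure, reporter mRNA quantified by RT-PCR, FAM-labelled fragments and capillary electrophoresis; bidirectional fitting versus DMSO.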

The nature of test [16]: ATG_MRE_CIS: Attagene CIS-FACTORIAL HepG2 Assay for human Metal Responsive Element (MRE) (AID 2282954; active = hit-call score of the fitted dose curve at least 0.9, where 1 is the maximum; inactive = score below 0.9). The following applies: HepG2 MRE cis-reporter transcription, Attagene multiplex; actives raise or lower the signal. A digest of the protocol:
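HepG2 cells transiently transfected with cis-element-driven reporter units; mRNA measured 24 h after dosing. Reporter transcripts quantified by RT-PCR, FAM labelling, HpaI digestion and capillary electrophoresis; bidirectional fit versus DMSO.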

Test [17] concerns the target Paired box protein Pax-6 (Homo sapiens) (UniProt P26367). In words: ATG_Pax6_CIS: Attagene CIS-FACTORIAL HepG2 Assay for human Paired Box 6 (PAX6) (AID 2282956; active = hit-call score of the fitted dose curve at least 0.9, where 1 is the maximum; inactive = score below 0.9). Particulars: HepG2 CIS-FACTORIAL PAX6 reporter transcription, RNA readout; actives raise or lower the signal. A digest of the protocol: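 Transient MRTU transfection of HepG2 → compound exposure 24 h → TriZol RNA, oligo(dT) RT → PCR, 6-FAM primer extension, HpaI cut → capillary electrophoresis; activity fitted both directions against DMSO.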

Test [18] in a line: ATG_PXRE_CIS: Attagene CIS-FACTORIAL HepG2 Assay for human Pregnane X Receptor Element (PXRE) (AID 2282957; active = hit-call score of the fitted dose curve at least 0.9, where 1 is the maximum; inactive = score below 0.9). Particulars: HepG2 Attagene CIS-FACTORIAL PXRE reporter, mRNA; actives raise or lower the signal. The essentials:
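HepG2 cells transiently transfected with cis-element-driven multiplexed reporter units; after 24 h chemical exposure, reporter mRNA measured by RT-PCR, 6-FAM labelling, HpaI digestion and capillary electrophoresis. Bidirectional fitting relative to DMSO.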

Test [19] is described as follows: ATG_Sox_CIS: Attagene CIS-FACTORIAL HepG2 Assay for human SRY-box transcription factor (SOX) (AID 2282960; active = hit-call score of the fitted dose curve at least 0.9, where 1 is the maximum; inactive = score below 0.9). Particulars: HepG2 Attagene cis-factorial SOX reporter, mRNA; actives raise or lower the signal. The essentials:
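Gain- or loss-of-signal endpoint, fitted bidirectionally with DMSO as negative control. Based on reporter mRNA from transfected HepG2 cells harvested 24 h post-treatment and quantified via RT-PCR and capillary electrophoresis.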

Test [20] addresses Androgen receptor (Homo sapiens) (UniProt P10275). Nature of the test: ATG_AR_TRANS: Attagene TRANS-FACTORIAL HepG2 Assay for human Androgen Receptor (AR) (AID 2282973). The following applies: HepG2 Attagene TRANS-FACTORIAL AR reporter transcription. The essentials: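 HepG2 cells transiently transfected with AR-Gal4 chimera and GAL4-UAS reporter units; chemical exposure 24 h. Reporter mRNA quantified by RT-PCR with fluorescent labelling and capillary electrophoresis; gain-of-signal fitted against DMSO.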

Records with an inconclusive call do not appear. Activity calls are given as the source filed them. The calls were made as follows, unless noted: active = hit-call score of the fitted dose curve at least 0.9, where 1 is the maximum; inconclusive = response in the unintended direction; inactive = score below 0.9.

Sequence of Androgen receptor (Homo sapiens) (P10275 whole entry, looked up, the tested form may be a part): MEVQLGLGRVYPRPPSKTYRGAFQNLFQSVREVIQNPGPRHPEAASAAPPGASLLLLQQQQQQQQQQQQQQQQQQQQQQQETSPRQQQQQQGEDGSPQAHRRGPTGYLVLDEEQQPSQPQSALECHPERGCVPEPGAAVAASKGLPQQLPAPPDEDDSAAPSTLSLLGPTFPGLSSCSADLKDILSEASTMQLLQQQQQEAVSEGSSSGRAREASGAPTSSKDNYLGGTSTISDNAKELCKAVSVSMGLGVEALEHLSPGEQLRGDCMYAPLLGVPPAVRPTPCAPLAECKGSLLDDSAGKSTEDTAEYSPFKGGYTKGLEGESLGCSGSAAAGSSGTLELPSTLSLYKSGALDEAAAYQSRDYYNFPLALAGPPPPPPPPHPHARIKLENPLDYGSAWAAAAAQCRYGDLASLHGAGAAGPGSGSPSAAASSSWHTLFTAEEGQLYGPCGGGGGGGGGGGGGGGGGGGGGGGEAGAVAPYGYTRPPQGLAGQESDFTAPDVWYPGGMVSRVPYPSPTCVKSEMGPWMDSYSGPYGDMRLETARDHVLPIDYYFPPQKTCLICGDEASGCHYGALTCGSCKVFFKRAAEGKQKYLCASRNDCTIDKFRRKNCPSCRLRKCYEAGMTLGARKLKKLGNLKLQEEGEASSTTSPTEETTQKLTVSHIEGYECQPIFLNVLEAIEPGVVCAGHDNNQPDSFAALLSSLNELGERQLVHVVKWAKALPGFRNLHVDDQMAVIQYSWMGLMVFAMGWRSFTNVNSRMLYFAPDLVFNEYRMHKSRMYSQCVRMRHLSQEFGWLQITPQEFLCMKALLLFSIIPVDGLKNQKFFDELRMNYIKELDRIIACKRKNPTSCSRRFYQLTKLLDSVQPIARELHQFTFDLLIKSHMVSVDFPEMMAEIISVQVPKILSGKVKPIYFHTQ
Sequence of Paired box protein Pax-6 (Homo sapiens) (P26367 whole entry, looked up): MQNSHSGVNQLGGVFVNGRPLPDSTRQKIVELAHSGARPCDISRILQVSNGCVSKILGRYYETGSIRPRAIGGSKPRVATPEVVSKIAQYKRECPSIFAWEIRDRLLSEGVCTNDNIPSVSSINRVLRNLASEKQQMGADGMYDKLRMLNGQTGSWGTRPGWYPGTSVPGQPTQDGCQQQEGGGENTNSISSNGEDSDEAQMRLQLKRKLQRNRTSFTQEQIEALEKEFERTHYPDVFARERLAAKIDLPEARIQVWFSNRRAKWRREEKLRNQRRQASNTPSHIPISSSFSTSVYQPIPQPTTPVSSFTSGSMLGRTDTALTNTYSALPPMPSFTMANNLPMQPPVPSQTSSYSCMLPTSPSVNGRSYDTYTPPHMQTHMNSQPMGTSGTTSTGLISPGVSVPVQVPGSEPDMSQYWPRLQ
Sequence of Hepatocyte nuclear factor 6 (Homo sapiens) (Q9UBC0 whole entry, looked up, the tested form may be a part): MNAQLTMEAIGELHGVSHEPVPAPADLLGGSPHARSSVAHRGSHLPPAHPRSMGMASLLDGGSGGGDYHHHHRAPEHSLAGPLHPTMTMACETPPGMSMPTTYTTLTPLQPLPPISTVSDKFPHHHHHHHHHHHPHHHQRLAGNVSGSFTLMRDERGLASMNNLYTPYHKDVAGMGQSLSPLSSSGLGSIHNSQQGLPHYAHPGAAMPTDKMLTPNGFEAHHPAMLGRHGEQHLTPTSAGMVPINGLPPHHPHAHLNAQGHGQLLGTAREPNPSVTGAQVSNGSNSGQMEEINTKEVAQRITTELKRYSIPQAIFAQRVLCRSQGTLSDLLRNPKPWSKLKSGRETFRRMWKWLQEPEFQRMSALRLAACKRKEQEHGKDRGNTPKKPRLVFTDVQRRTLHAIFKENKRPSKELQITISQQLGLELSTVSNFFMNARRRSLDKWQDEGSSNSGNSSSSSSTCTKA
Sequence of Hepatocyte nuclear factor 3-beta (Homo sapiens) (Q9Y261 whole entry, looked up): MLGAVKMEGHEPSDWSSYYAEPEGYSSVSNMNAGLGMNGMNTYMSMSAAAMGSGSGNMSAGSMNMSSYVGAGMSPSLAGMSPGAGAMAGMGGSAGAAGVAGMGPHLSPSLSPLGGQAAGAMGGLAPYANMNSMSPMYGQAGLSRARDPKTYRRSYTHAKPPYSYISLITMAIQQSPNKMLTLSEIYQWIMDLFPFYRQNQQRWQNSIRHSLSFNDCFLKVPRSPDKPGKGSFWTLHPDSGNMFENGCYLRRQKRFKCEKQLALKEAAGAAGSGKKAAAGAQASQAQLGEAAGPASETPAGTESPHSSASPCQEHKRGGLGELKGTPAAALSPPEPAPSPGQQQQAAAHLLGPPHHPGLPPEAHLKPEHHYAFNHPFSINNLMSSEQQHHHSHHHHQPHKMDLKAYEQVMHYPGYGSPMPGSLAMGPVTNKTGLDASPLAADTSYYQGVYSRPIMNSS
Sequence of CCAAT/enhancer-binding protein beta (Homo sapiens) (P17676 whole entry, looked up): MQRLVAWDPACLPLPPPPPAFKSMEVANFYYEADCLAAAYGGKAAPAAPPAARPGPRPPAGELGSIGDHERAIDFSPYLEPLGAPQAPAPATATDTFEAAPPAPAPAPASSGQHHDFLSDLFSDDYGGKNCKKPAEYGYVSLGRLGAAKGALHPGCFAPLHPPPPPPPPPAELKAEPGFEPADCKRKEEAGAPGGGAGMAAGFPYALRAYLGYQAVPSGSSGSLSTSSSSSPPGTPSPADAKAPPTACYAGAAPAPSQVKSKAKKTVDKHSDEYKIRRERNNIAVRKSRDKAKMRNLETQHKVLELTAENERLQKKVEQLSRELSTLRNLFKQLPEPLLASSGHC
Sequence of Transcription factor E2F1 (Homo sapiens) (Q01094 whole entry, looked up): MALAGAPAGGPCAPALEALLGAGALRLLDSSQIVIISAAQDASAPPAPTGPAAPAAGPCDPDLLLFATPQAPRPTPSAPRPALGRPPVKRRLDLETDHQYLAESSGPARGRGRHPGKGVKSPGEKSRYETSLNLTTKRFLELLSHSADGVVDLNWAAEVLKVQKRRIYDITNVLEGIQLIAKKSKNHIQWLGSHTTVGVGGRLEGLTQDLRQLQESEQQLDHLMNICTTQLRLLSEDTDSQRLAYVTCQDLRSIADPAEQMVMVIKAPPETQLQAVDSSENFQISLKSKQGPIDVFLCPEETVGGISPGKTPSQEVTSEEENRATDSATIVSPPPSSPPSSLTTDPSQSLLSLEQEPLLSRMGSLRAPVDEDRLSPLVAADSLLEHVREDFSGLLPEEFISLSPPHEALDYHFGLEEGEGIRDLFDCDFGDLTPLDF

On to `Nc1ccccc1`, for which the compound was classed as inactive in test [1], in test [2], in [3], in test [4], in test [5] and in [6]. The compound was called inactive in test [7], in test [8], in [9], in test [10], in test [11] and in test [12]. For the same compound, the compound was classed as inactive in test [13], in test [14], in test [15], in test [16], in test [17] and in test [18]. Also, in test [19], the outcome was inactive. In the case of `NC(=O)C(F)(F)C(F)(F)C(F)(F)C(F)F`, in [20], the compound was classed as inactive. On to `c1ccc2[nH]ccc2c1`, for which, in test [20], the compound was called inactive. On the same count and under the same terms, to `CC(C)CCOCCC(C)C` belongs “inactive”. As to `O=CC(F)(F)C(F)(F)C(F)(F)C(F)F`, in test [20], the compound was classed as inactive. `CCCCCCCOC(=O)c1ccccc1C(=O)OCCCCCCC`: the result in test [20] was inactive. Regarding `CC1CCC(C(=O)O)CC1` (centres undefined), in [20], the result was inactive. For the compound `CC1=CCC2C(=O)OC(=O)C2C1` (centres undefined), the result in test [20] was inactive. Still for that read-out and setting: to `Cc1cc(=O)n(-c2ccccc2)n1C` belongs “inactive”. `c1ccc(Sc2ccccc2)cc1`: in test [20], the result was inactive.

Take `Nc1nc2ccc([N+](=O)[O-])cc2s1`: in test [20], the compound was classed as inactive. Take `OCc1ccccc1`: the call in test [20] was inactive. Consider `OCCN(CCO)c1cccc(Cl)c1`, for which the compound was called inactive in [20].

For `CC(CO)c1ccccc1` (centres undefined), the compound was called inactive in test [20]. On to `CCc1cccc(C)c1N(C(=O)CS(=O)(=O)O)C(C)COC` (centres undefined), for which the result in [20] was inactive. Consider `Nc1cc([N+](=O)[O-])ccc1Cl`, for which the result in test [20] was inactive.

On to `CC(=O)CC(C)(C)O`, for which the result in [20] was inactive. Still for that read-out and setting: to `COc1cc(CCC(C)=O)ccc1O` belongs “inactive”; to `FC(F)(F)C(F)(F)C(F)(F)N(C(F)(F)C(F)(F)C(F)(F)F)C(F)(F)C(F)(F)C(F)(F)F`, “inactive”; to `CCCC1CCOC(C)S1` (centres undefined), “inactive”. Same read-out and setting: to `CC(=O)O[C@H]1C[C@@H]2CC[C@@]1(C)C2(C)C` belongs “inactive”; to `CC(C)(C)c1n[nH]c(=O)n(N)c1=O`, “inactive”; to `[Cl][Bi]([Cl])([c]1ccccc1)([c]1ccccc1)[c]1ccccc1`, “inactive”. With `C=C(C)[C@@H]1CCC2=CCC[C@@H](C)[C@]2(C)C1`, the compound was called inactive in test [20]. As for `CSc1nnc(C(C)(C)C)c(=O)[nH]1`, the compound was classed as inactive in test [20]. For `Cc1ccc(O)cn1`, the outcome in [20] was inactive. On to `C=C(C)C1CC=C(C)C(=O)C1` (centres undefined), for which the compound was classed as inactive in test [20]. With `NCCCN1CCN(CCCN)CC1`, in [20], the compound was called inactive.

As to `OCC(F)(F)C(F)(F)C(F)(F)CO`, the compound was classed as inactive in test [20]. Regarding `c1ccc(-c2ccccc2-c2ccccc2)cc1`, in [20], the compound was called inactive. For `CC(=O)N(C)C`, in [20], the compound was classed as inactive.
